# According to article PMC7862700, “An all-to-all approach to the identification of sequence-specific readers for epigenetic DNA modifications on cytosine”:
# What was measured:
# Assay in all cases: DAPPL (digital affinity profiling via proximity ligation, sequencing); 10 mM Tris-HCl pH 7.5, 50 mM NaCl, 1 mM DTT, 4% glycerol, room temperature, 30 min; GST-TFs on glutathione beads, 16-mer random dsDNA library, 0.1% formaldehyde crosslink after washing; high values mean tight binding
# [1] = biological target: T1, FLI1 (Homo sapiens, UniProt Q01543 1-452); conditions: protein: recombinant; tags: N-terminal GST; dsDNA, one strand shown
# T1 sequence: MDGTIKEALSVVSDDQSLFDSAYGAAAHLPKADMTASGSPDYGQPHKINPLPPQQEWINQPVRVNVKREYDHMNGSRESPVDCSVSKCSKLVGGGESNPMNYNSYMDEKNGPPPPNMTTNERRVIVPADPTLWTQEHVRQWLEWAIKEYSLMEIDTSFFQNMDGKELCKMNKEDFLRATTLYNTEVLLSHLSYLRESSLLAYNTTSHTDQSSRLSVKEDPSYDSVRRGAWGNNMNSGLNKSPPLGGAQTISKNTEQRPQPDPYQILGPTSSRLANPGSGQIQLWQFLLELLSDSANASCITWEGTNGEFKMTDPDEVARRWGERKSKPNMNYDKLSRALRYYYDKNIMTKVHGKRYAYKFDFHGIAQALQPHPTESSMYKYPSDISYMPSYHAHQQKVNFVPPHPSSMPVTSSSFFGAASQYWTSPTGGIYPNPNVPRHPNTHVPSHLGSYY
# How it was run: (§1)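 Sequencing on an Illumina NextSeq500 followed washing, crosslinking with 0.1% formaldehyde, proximity ligation (BsaI/T4 ligase, 1 h, 37 °C) and PCR amplification of pools that had been incubated for 30 min at room temperature with 200 nmole of a random double-stranded 16-mer DNA library in Tris/NaCl/DTT/glycerol buffer. Each pool held DNA-barcoded human transcription factors, expressed in yeast as GST fusions and captured on glutathione beads, plus a tag-only sample. Binding signal is a hexamer's read frequency for a factor divided by its frequency in the tag-only sample.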
# [2] = biological target: T2, ELK1 (Homo sapiens, UniProt P19419 1-428); conditions: protein: recombinant; tags: N-terminal GST; dsDNA, one strand shown
# T2 sequence: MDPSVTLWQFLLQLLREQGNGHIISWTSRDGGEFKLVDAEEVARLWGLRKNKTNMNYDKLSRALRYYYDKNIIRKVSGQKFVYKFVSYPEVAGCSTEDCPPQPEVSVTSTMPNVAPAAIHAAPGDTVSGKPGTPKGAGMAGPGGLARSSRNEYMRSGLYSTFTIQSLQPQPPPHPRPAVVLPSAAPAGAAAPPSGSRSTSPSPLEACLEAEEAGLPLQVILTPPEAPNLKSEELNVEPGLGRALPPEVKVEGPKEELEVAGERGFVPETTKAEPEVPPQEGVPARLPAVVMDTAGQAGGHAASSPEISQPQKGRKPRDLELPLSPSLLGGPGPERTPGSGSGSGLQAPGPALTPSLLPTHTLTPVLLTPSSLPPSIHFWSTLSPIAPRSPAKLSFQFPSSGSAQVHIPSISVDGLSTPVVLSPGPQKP
# How it was run: as §1
# [3] = biological target: T3, GABPA (Homo sapiens, UniProt Q06546 1-454); conditions: protein: recombinant; tags: N-terminal GST; dsDNA, one strand shown
# T3 sequence: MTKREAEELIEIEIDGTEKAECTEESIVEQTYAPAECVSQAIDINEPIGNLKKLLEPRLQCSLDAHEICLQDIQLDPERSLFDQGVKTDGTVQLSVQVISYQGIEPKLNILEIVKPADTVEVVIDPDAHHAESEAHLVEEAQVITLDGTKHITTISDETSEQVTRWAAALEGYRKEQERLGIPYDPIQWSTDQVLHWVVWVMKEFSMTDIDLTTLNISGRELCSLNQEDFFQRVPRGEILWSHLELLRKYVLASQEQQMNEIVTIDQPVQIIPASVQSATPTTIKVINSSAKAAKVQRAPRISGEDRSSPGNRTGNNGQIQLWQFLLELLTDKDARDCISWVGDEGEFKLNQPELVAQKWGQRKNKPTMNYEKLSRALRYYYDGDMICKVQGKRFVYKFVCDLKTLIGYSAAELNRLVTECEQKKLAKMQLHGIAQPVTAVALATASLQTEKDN
# How it was run: as §1
# [4] = biological target: T4, ERG (Homo sapiens, UniProt P11308 1-479); conditions: protein: recombinant; tags: N-terminal GST; dsDNA, one strand shown
# T4 sequence: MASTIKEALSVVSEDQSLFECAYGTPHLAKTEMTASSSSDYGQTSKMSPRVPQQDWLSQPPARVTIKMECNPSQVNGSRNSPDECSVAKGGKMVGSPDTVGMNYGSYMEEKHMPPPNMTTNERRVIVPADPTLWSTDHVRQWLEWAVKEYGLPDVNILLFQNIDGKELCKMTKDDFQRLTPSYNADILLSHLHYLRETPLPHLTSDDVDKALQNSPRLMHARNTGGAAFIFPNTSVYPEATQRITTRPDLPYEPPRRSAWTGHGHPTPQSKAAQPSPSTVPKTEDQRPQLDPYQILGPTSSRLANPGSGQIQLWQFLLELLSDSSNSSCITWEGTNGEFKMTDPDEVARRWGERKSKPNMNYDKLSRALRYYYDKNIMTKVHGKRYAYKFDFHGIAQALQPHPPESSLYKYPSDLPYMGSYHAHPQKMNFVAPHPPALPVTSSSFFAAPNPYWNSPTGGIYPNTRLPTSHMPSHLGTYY
# How it was run: as §1
# [5] = biological target: ELF1 (Homo sapiens, UniProt P32519 1-619); conditions: protein: recombinant; tags: N-terminal GST; dsDNA, one strand shown
# Chain of ELF1 (P32519 whole entry): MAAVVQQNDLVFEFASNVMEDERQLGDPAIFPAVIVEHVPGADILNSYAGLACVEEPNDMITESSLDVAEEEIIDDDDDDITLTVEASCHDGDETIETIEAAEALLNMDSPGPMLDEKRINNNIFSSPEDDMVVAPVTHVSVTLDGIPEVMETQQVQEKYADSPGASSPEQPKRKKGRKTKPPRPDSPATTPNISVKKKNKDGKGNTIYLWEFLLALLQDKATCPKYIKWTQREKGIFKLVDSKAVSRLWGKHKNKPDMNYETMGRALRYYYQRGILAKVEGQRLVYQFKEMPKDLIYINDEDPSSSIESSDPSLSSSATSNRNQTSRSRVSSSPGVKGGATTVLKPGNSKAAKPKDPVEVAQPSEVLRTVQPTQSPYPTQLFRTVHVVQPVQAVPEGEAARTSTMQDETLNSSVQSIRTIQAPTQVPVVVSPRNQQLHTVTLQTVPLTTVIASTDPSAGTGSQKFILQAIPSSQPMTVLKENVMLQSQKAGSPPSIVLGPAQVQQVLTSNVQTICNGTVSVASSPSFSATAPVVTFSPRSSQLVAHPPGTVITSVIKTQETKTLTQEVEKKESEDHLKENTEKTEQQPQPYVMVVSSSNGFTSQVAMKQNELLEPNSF
# How it was run: as §1
# [6] = biological target: T5, EHF (Homo sapiens, UniProt Q9NZC4 1-300); conditions: protein: recombinant; tags: N-terminal GST; dsDNA, one strand shown
# T5 sequence: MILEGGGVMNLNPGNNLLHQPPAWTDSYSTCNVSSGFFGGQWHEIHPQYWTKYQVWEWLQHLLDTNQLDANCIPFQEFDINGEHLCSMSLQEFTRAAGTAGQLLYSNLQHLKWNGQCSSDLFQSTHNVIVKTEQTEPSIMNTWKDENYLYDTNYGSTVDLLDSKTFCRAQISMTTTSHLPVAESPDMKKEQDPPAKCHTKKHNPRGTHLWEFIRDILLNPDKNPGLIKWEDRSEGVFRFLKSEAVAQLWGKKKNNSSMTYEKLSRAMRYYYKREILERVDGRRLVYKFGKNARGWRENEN
# How it was run: as §1
# [7] = biological target: SPI1 (Homo sapiens, UniProt P17947 1-270); conditions: protein: recombinant; tags: N-terminal GST; dsDNA, one strand shown
# How it was run: as §1
# [8] = biological target: SPIB (Homo sapiens, UniProt Q01892 1-262); conditions: protein: recombinant; tags: N-terminal GST; dsDNA, one strand shown
# Chain of SPIB (Q01892 whole entry): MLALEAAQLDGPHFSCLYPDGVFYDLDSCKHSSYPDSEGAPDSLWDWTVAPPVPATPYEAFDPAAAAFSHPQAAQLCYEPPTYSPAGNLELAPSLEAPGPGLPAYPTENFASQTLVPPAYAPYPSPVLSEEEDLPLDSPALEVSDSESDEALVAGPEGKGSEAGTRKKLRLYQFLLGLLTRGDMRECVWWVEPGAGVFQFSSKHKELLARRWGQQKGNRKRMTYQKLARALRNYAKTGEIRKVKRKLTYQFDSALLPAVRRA
# How it was run: as §1
# [9] = biological target: T6, ELK3 (Homo sapiens, UniProt P41970 1-407); conditions: protein: recombinant; tags: N-terminal GST; dsDNA, one strand shown
# T6 sequence: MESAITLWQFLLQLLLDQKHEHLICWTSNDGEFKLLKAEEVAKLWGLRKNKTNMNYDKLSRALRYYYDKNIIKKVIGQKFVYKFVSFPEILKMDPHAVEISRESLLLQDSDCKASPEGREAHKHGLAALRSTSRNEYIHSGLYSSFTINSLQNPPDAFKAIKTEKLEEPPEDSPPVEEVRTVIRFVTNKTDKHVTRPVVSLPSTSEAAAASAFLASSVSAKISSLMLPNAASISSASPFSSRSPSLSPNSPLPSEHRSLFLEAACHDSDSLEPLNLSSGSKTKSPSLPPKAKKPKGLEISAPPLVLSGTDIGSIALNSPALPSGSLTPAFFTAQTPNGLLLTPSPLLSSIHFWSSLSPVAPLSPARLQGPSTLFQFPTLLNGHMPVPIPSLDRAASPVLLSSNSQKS
# How it was run: as §1
# [10] = biological target: T7, FEV (Homo sapiens, UniProt Q99581 1-238); conditions: protein: recombinant; tags: N-terminal GST; dsDNA, one strand shown
# T7 sequence: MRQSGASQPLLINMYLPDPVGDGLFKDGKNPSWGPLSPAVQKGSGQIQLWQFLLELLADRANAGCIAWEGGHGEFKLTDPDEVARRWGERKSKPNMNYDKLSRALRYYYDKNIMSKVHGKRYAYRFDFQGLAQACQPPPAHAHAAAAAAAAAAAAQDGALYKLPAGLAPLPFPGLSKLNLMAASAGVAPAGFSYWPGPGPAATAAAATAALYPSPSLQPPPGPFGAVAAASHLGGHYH
# How it was run: as §1
# [11] = biological target: ETV5 (Homo sapiens, UniProt P41161 1-510); conditions: protein: recombinant; tags: N-terminal GST; dsDNA, one strand shown
# Chain of ETV5 (P41161 whole entry): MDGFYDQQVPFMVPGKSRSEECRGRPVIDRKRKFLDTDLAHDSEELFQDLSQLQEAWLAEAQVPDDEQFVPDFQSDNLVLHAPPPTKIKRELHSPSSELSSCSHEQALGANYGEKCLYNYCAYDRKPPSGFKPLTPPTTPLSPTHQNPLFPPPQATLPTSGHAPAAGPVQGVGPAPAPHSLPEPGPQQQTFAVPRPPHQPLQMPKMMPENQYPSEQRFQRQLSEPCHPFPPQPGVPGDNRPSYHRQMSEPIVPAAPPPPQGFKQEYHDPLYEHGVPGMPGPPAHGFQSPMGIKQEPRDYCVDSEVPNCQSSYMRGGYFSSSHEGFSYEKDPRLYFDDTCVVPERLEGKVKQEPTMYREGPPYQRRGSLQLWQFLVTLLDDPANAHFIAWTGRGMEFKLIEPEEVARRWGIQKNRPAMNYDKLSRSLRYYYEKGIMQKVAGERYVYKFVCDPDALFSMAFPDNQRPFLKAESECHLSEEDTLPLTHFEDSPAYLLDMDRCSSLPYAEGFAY
# How it was run: as §1
# [12] = biological target: HSF1 (Homo sapiens, UniProt Q00613 1-529); conditions: protein: recombinant; tags: N-terminal GST; chain copies: 3; dsDNA, one strand shown
# Chain of HSF1 (Q00613 whole entry): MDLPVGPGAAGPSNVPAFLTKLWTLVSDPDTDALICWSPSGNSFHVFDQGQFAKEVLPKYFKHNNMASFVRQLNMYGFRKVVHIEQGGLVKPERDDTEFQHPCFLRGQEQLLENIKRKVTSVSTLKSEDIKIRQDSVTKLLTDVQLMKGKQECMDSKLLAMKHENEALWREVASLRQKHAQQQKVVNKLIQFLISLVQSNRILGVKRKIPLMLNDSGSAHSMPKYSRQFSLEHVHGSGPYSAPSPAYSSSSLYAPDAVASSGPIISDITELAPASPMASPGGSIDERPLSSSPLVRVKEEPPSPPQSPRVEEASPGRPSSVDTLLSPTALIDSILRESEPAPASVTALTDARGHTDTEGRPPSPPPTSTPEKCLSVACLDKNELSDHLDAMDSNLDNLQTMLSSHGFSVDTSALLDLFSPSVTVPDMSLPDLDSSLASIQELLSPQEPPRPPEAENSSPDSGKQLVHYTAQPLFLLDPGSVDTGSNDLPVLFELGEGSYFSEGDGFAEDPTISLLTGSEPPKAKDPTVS
# How it was run: as §1
# [13] = biological target: T8, SPIC (Homo sapiens, UniProt Q8N5J4 1-248); conditions: protein: recombinant; tags: N-terminal GST; dsDNA, one strand shown
# T8 sequence: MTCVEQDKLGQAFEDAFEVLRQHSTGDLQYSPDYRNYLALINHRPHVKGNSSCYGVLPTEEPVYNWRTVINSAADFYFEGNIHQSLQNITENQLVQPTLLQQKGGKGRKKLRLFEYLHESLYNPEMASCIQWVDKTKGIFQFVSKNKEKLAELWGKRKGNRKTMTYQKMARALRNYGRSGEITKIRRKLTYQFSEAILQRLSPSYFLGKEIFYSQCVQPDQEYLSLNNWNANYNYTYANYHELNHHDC
# How it was run: as §1
# [14] = biological target: ELF4 (Homo sapiens, UniProt Q99607 1-663); conditions: protein: recombinant; tags: N-terminal GST; dsDNA, one strand shown
# Chain of ELF4 (Q99607 whole entry): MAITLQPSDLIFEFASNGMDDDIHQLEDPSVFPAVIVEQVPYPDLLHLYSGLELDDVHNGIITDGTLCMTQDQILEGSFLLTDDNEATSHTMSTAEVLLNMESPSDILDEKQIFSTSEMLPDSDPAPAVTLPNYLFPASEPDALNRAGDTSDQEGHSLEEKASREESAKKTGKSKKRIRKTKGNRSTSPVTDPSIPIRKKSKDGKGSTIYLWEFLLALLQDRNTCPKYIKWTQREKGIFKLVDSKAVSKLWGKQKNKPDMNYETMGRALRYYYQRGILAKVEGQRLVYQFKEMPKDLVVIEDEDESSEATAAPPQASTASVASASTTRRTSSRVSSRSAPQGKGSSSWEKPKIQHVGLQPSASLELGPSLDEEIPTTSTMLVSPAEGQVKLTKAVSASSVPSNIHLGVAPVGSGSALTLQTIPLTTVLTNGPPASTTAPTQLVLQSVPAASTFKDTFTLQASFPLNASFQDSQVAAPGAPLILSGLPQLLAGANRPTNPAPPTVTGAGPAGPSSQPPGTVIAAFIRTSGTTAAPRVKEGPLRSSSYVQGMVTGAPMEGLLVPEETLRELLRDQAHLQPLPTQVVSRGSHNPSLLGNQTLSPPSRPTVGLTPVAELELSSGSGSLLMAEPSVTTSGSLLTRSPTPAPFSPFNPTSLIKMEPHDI
# How it was run: as §1
# [15] = biological target: T9, ELK4 (Homo sapiens, UniProt P28324-2 1-405); conditions: protein: recombinant; tags: N-terminal GST; dsDNA, one strand shown
# T9 sequence: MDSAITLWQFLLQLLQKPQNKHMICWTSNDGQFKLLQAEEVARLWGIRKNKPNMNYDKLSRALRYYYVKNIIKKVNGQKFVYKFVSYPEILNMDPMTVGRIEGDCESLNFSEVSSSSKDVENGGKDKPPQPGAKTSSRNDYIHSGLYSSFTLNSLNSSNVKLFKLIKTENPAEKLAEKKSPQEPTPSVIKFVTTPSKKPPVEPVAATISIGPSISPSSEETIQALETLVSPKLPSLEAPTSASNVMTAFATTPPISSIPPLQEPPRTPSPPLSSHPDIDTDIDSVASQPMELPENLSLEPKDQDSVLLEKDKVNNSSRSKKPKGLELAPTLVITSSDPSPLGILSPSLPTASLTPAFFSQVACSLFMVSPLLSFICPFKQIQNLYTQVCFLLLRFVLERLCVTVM
# How it was run: as §1
# [16] = biological target: T10, ETV2 (Homo sapiens, UniProt O00321 1-342); conditions: protein: recombinant; tags: N-terminal GST; dsDNA, one strand shown
# T10 sequence: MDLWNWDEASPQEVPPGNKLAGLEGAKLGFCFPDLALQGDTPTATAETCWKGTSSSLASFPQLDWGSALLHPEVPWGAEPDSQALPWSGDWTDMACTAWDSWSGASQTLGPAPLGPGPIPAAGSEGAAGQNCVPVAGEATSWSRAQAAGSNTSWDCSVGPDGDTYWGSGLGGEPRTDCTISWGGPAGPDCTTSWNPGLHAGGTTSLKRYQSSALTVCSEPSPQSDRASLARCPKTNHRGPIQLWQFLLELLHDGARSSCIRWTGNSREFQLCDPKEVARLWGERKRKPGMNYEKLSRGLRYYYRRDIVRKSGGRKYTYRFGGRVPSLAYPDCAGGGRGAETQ
# How it was run: as §1
# [17] = biological target: T11, ELF3 (Homo sapiens, UniProt P78545 1-371); conditions: protein: recombinant; tags: N-terminal GST; dsDNA, one strand shown
# T11 sequence: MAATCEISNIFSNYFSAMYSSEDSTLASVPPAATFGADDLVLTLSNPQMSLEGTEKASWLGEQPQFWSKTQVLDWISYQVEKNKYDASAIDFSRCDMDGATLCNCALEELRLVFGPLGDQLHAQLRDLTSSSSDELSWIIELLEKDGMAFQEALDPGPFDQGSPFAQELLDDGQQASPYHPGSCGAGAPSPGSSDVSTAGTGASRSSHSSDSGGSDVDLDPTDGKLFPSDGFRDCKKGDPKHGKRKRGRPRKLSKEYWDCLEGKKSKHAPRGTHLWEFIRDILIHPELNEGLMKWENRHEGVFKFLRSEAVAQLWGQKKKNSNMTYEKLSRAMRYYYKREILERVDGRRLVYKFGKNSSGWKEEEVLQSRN
# How it was run: as §1
# [18] = biological target: CRX (Homo sapiens, UniProt O43186 1-299); conditions: protein: recombinant; tags: N-terminal GST; dsDNA, one strand shown
# Chain of CRX (O43186 whole entry): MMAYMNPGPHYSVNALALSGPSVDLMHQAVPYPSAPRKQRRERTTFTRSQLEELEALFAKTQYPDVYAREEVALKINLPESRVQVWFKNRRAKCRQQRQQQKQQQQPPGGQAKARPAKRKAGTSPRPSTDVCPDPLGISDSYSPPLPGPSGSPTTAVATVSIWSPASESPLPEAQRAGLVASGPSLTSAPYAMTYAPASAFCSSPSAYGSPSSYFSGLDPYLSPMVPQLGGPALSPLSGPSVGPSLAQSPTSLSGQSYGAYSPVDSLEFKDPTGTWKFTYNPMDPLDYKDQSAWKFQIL
# How it was run: as §1
# [19] = biological target: ETV1 (Homo sapiens, UniProt P50549 1-477); conditions: protein: recombinant; tags: N-terminal GST; dsDNA, one strand shown
# Chain of ETV1 (P50549 whole entry): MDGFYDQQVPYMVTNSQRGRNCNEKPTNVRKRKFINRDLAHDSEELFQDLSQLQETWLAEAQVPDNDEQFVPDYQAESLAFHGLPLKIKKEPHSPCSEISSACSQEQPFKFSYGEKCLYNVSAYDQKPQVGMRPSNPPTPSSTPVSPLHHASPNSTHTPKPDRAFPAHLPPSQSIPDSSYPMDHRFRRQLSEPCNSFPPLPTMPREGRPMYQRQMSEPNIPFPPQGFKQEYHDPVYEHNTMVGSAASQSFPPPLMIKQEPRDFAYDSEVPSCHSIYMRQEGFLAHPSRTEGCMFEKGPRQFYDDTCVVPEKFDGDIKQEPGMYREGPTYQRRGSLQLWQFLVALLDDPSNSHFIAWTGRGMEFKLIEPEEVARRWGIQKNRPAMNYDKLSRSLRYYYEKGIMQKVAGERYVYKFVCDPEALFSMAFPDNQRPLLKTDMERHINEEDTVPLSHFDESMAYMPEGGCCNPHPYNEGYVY
# How it was run: as §1
sequence,measurement,setting,value
CCGCTT,binding signal,[1],"1.89 fold enrichment (6-mer frequency, TF over GST control)"
same,binding signal,[2],"1.89 fold enrichment (6-mer frequency, TF over GST control)"
same,binding signal,[3],"1.84 fold enrichment (6-mer frequency, TF over GST control)"
same,binding signal,[4],"1.85 fold enrichment (6-mer frequency, TF over GST control)"
same,binding signal,[5],"1.92 fold enrichment (6-mer frequency, TF over GST control)"
same,binding signal,[6],"1.93 fold enrichment (6-mer frequency, TF over GST control)"
same,binding signal,[7],"2.69 fold enrichment (6-mer frequency, TF over GST control)"
same,binding signal,[8],"1.93 fold enrichment (6-mer frequency, TF over GST control)"
same,binding signal,[9],"2.06 fold enrichment (6-mer frequency, TF over GST control)"
same,binding signal,[10],"2.01 fold enrichment (6-mer frequency, TF over GST control)"
same,binding signal,[11],"2.03 fold enrichment (6-mer frequency, TF over GST control)"
same,binding signal,[12],"1.49 fold enrichment (6-mer frequency, TF over GST control)"
same,binding signal,[13],"1.83 fold enrichment (6-mer frequency, TF over GST control)"
same,binding signal,[14],"1.87 fold enrichment (6-mer frequency, TF over GST control)"
same,binding signal,[15],"1.8 fold enrichment (6-mer frequency, TF over GST control)"
same,binding signal,[16],"1.6 fold enrichment (6-mer frequency, TF over GST control)"
same,binding signal,[17],"2.08 fold enrichment (6-mer frequency, TF over GST control)"
same,binding signal,[18],"1.82 fold enrichment (6-mer frequency, TF over GST control)"
same,binding signal,[19],"2.11 fold enrichment (6-mer frequency, TF over GST control)"
